# Source: PubChem BioAssay AID1159580 (chemical genetic matrix, 2015)
# In all, about 5,500 compounds went through this assay and about 2,000 (36%) were called active. Roughly 18% stayed inconclusive and do not appear here. This is one part of the list. Unmarked numbers belong to inactive results. Rule as the data show it: active = normalized growth mostly below about 0.91 (no sharp cut-off); inconclusive = no clear call, values can overlap the other calls; inactive = mostly above about 0.92.
# Experiment: chemical genetic growth profiling, strain panel (AID 1159580);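 also: tested at 20 µM; growth read once vehicle control cultures reached saturation at 30 °C; 1 = growth at the plate median or of vehicle wells; lower values mean less growth of the strain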
# Details: growth OD
# [1] = S. cerevisiae deletion strains, locus YAL013W, strain DEP1, stronger effect = lower value
# [2] = S. cerevisiae deletion strains, locus YBR229C, strain ROT2, stronger effect = lower value
# [3] = S. cerevisiae deletion strains, locus YCL061C, strain MRC1, stronger effect = lower value
# [4] = S. cerevisiae deletion strains, locus YDL101C, strain DUN1, stronger effect = lower value
# [5] = S. cerevisiae deletion strains, locus YDL134C, strain PPH21, stronger effect = lower value
# [6] = S. cerevisiae deletion strains, locus YDR150W, strain NUM1, stronger effect = lower value
# [7] = S. cerevisiae deletion strains, locus YEL061C, strain CIN8, stronger effect = lower value
# [8] = S. cerevisiae deletion strains, locus YGR078C, strain PAC10, stronger effect = lower value
# [9] = S. cerevisiae deletion strains, locus YHR030C, strain SLT2, stronger effect = lower value
# [10] = S. cerevisiae deletion strains, locus YHR087W, strain rtc3, stronger effect = lower value
# [11] = S. cerevisiae deletion strains, locus YJL187C, strain SWE1, stronger effect = lower value
# [12] = S. cerevisiae deletion strains, locus YJR043C, strain POL32, stronger effect = lower value
# [13] = S. cerevisiae deletion strains, locus YJR075W, strain HOC1, stronger effect = lower value
# [14] = S. cerevisiae deletion strains, locus YLR039C, strain RIC1, stronger effect = lower value
# [15] = S. cerevisiae deletion strains, locus YLR058C, strain SHM2 (second series), stronger effect = lower value
# [16] = S. cerevisiae deletion strains, locus YLR085C, strain ARP6, stronger effect = lower value
# [17] = S. cerevisiae deletion strains, locus YLR262C, strain YPT6, stronger effect = lower value
# [18] = S. cerevisiae deletion strains, locus YML094W, strain GIM5, stronger effect = lower value
# [19] = S. cerevisiae deletion strains, locus YMR219W, strain ESC1, stronger effect = lower value
# [20] = S. cerevisiae deletion strains, locus YMR263W, strain SAP30, stronger effect = lower value
# [21] = S. cerevisiae deletion strains, locus YMR307W, strain GAS1, stronger effect = lower value
# [22] = S. cerevisiae deletion strains, locus YNL153C, strain GIM3, stronger effect = lower value
# [23] = S. cerevisiae deletion strains, locus YNL298W, strain CLA4 (second series), stronger effect = lower value
# [24] = S. cerevisiae deletion strains, locus YNL322C, strain KRE1, stronger effect = lower value
# [25] = S. cerevisiae deletion strains, locus YNR030W, strain Alg12, stronger effect = lower value
# [26] = S. cerevisiae deletion strains, locus YPL055C, strain LGE1, stronger effect = lower value
# [27] = S. cerevisiae deletion strains, locus YPL241C, strain CIN2, stronger effect = lower value
# [28] = S. cerevisiae deletion strains, locus YPR135W, strain CTF4, stronger effect = lower value
# [29] = S. cerevisiae strains, strain wild type, stronger effect = lower value
structure (smiles),measurement,setting,value
CC(C)(CC(=O)O)CC(=O)Nc1cc(C(F)(F)F)cc(C(F)(F)F)c1,normalized growth,[1],0.997
same,normalized growth,[2],1.01
same,normalized growth,[3],1.03
same,normalized growth,[4],0.997
same,normalized growth,[5],0.999
same,normalized growth,[6],0.993
same,normalized growth,[7],0.998
same,normalized growth,[8],1.01
same,normalized growth,"S. cerevisiae deletion strains, locus YGR229C, strain SMI1, stronger effect = lower value",1
same,normalized growth,[9],1.01
same,normalized growth,[10],1
same,normalized growth,[11],1
same,normalized growth,[12],0.997
same,normalized growth,[13],0.997
same,normalized growth,[14],1.03
same,normalized growth,[15],1.01
same,normalized growth,[16],1.03
same,normalized growth,[17],1.02
same,normalized growth,[18],0.969
same,normalized growth,[19],1.01
same,normalized growth,[20],1.05
same,normalized growth,[21],0.967
same,normalized growth,[22],1.01
same,normalized growth,[23],1.01
same,normalized growth,[24],0.973
same,normalized growth,[25],0.537 (active)
same,normalized growth,"S. cerevisiae deletion strains, locus YOL006C, strain TOP1, stronger effect = lower value",0.964
same,normalized growth,[26],1.01
same,normalized growth,[27],0.639 (active)
same,normalized growth,[28],1.06
FC(F)(F)c1cc(NC(=S)SCCSC(=S)Nc2cc(C(F)(F)F)cc(C(F)(F)F)c2)cc(C(F)(F)F)c1,normalized growth,"S. cerevisiae deletion strains, locus YAR019C, strain CDC15, stronger effect = lower value",0.993
same,normalized growth,"S. cerevisiae deletion strains, locus YBL105C, strain PKC1, stronger effect = lower value",0.989
same,normalized growth,"S. cerevisiae deletion strains, locus YBR135W, strain CKS1, stronger effect = lower value",1
same,normalized growth,"S. cerevisiae deletion strains, locus YBR136W, strain MEC1, stronger effect = lower value",0.986
same,normalized growth,"S. cerevisiae deletion strains, locus YBR160W, strain CDC28, stronger effect = lower value",0.997
same,normalized growth,"S. cerevisiae deletion strains, locus YDL017W, strain CDC7, stronger effect = lower value",0.991
same,normalized growth,"S. cerevisiae deletion strains, locus YDL028C, strain MPS1, stronger effect = lower value",0.991
same,normalized growth,[4],1
same,normalized growth,"S. cerevisiae deletion strains, locus YDL108W, strain KIN28, stronger effect = lower value",0.99
same,normalized growth,"S. cerevisiae deletion strains, locus YDL132W, strain cdc53, stronger effect = lower value",0.988
same,normalized growth,"S. cerevisiae deletion strains, locus YDL214C, strain PRR2, stronger effect = lower value",0.889
same,normalized growth,"S. cerevisiae deletion strains, locus YDR052C, strain DBF4, stronger effect = lower value",1
same,normalized growth,"S. cerevisiae deletion strains, locus YDR054C, strain cdc34, stronger effect = lower value",0.994
same,normalized growth,"S. cerevisiae deletion strains, locus YDR226W, strain ADK1, stronger effect = lower value",0.994
same,normalized growth,"S. cerevisiae deletion strains, locus YDR477W, strain SNF1, stronger effect = lower value",0.951
same,normalized growth,"S. cerevisiae deletion strains, locus YER123W, strain YCK3, stronger effect = lower value",0.949
same,normalized growth,"S. cerevisiae deletion strains, locus YER133W, strain GLC7, stronger effect = lower value",0.911
same,normalized growth,"S. cerevisiae deletion strains, locus YFL009W, strain cdc4, stronger effect = lower value",1
same,normalized growth,"S. cerevisiae deletion strains, locus YFL029C, strain CAK1, stronger effect = lower value",0.994
same,normalized growth,"S. cerevisiae deletion strains, locus YFR003C, strain YPI1, stronger effect = lower value",0.993
same,normalized growth,"S. cerevisiae deletion strains, locus YFR019W, strain FAB1, stronger effect = lower value",1.01
same,normalized growth,"S. cerevisiae deletion strains, locus YFR028C, strain CDC14, stronger effect = lower value",0.993
same,normalized growth,"S. cerevisiae deletion strains, locus YGR040W, strain KSS1, stronger effect = lower value",0.951
same,normalized growth,"S. cerevisiae deletion strains, locus YGR052W, strain FMP48, stronger effect = lower value",1.04
same,normalized growth,"S. cerevisiae deletion strains, locus YGR092W, strain DBF2, stronger effect = lower value",0.993
same,normalized growth,[9],0.984
same,normalized growth,"S. cerevisiae deletion strains, locus YHR079C, strain IRE1, stronger effect = lower value",1.04
same,normalized growth,"S. cerevisiae deletion strains, locus YHR082C, strain KSP1, stronger effect = lower value",1.03
same,normalized growth,"S. cerevisiae deletion strains, locus YHR205W, strain SCH9, stronger effect = lower value",0.983
same,normalized growth,"S. cerevisiae deletion strains, locus YIL147C, strain SLN1, stronger effect = lower value",0.97
same,normalized growth,"S. cerevisiae deletion strains, locus YJL095W, strain BCK1, stronger effect = lower value",1.08
same,normalized growth,"S. cerevisiae deletion strains, locus YJL128C, strain PBS2, stronger effect = lower value",0.954
same,normalized growth,"S. cerevisiae deletion strains, locus YJL157C, strain FAR1, stronger effect = lower value",0.884
same,normalized growth,"S. cerevisiae deletion strains, locus YJR016C, strain ILV3, stronger effect = lower value",0.995
same,normalized growth,"S. cerevisiae deletion strains, locus YJR066W, strain TOR1 (second series), stronger effect = lower value",0.94
same,normalized growth,"S. cerevisiae deletion strains, locus YJR066W, strain TOR1, stronger effect = lower value",1.09
same,normalized growth,"S. cerevisiae deletion strains, locus YKL048C, strain ELM1, stronger effect = lower value",0.971
same,normalized growth,"S. cerevisiae deletion strains, locus YKL067W, strain YNK1, stronger effect = lower value",0.862
same,normalized growth,"S. cerevisiae deletion strains, locus YKL101W, strain HSL1, stronger effect = lower value",0.968
same,normalized growth,"S. cerevisiae deletion strains, locus YKL193C, strain SDS22, stronger effect = lower value",0.992
same,normalized growth,"S. cerevisiae deletion strains, locus YKL203C, strain TOR2, stronger effect = lower value",1.06
same,normalized growth,"S. cerevisiae deletion strains, locus YLR113W, strain HOG1, stronger effect = lower value",0.869
same,normalized growth,"S. cerevisiae deletion strains, locus YLR133W, strain CKI1, stronger effect = lower value",0.972
same,normalized growth,"S. cerevisiae deletion strains, locus YLR403W, strain SFP1, stronger effect = lower value",0.982
same,normalized growth,"S. cerevisiae deletion strains, locus YML070W, strain DAK1, stronger effect = lower value",0.908
same,normalized growth,"S. cerevisiae deletion strains, locus YMR001C, strain CDC5, stronger effect = lower value",0.997
same,normalized growth,"S. cerevisiae deletion strains, locus YMR205C, strain PFK2 (second series), stronger effect = lower value",0.988
same,normalized growth,"S. cerevisiae deletion strains, locus YMR277W, strain FCP1, stronger effect = lower value",0.986
same,normalized growth,"S. cerevisiae deletion strains, locus YNL006W, strain LST8, stronger effect = lower value",0.996
same,normalized growth,"S. cerevisiae deletion strains, locus YNL020C, strain ARK1, stronger effect = lower value",0.973
same,normalized growth,"S. cerevisiae deletion strains, locus YNL161W, strain CBK1, stronger effect = lower value",0.998
same,normalized growth,"S. cerevisiae deletion strains, locus YNL183C, strain NPR1, stronger effect = lower value",1.03
same,normalized growth,"S. cerevisiae deletion strains, locus YNL207W, strain RIO2, stronger effect = lower value",0.987
same,normalized growth,"S. cerevisiae deletion strains, locus YNL222W, strain SSU72, stronger effect = lower value",0.989
same,normalized growth,"S. cerevisiae deletion strains, locus YNL307C, strain MCK1 (second series), stronger effect = lower value",0.984
same,normalized growth,"S. cerevisiae deletion strains, locus YOL078W, strain AVO1, stronger effect = lower value",0.992
same,normalized growth,"S. cerevisiae deletion strains, locus YOL136C, strain PFK27, stronger effect = lower value",0.933
same,normalized growth,"S. cerevisiae deletion strains, locus YOR061W, strain CKA2, stronger effect = lower value",0.994
same,normalized growth,"S. cerevisiae deletion strains, locus YOR119C, strain RIO1, stronger effect = lower value",1.02
same,normalized growth,"S. cerevisiae deletion strains, locus YOR231W, strain MKK1, stronger effect = lower value",1.03
same,normalized growth,"S. cerevisiae deletion strains, locus YOR329C, strain SCD5, stronger effect = lower value",0.996
same,normalized growth,"S. cerevisiae deletion strains, locus YPL031C, strain PHO85, stronger effect = lower value",0.963
same,normalized growth,"S. cerevisiae deletion strains, locus YPL153C, strain RAD53, stronger effect = lower value",0.946
same,normalized growth,"S. cerevisiae deletion strains, locus YPL204W, strain HRR25, stronger effect = lower value",0.932
same,normalized growth,"S. cerevisiae deletion strains, locus YPL209C, strain IPL1, stronger effect = lower value",0.992
same,normalized growth,"S. cerevisiae deletion strains, locus YPL256C, strain CLN2, stronger effect = lower value",0.926
same,normalized growth,"S. cerevisiae deletion strains, locus YPR025C, strain CCL1, stronger effect = lower value",0.999
same,normalized growth,"S. cerevisiae deletion strains, locus YPR106W, strain ISR1, stronger effect = lower value",0.998
same,normalized growth,"S. cerevisiae deletion strains, locus YPR111W, strain DBF20, stronger effect = lower value",0.988
same,normalized growth,"S. cerevisiae deletion strains, strain NNK1, stronger effect = lower value",0.986
same,normalized growth,"S. cerevisiae deletion strains, strain TSCII, stronger effect = lower value",0.993
O=C(Nc1cc(C(F)(F)F)cc(C(F)(F)F)c1)C(c1ccccc1)C1CCCC1 (configuration not stated),normalized growth,[1],1.02
same,normalized growth,[2],1.01
same,normalized growth,[4],1.02
same,normalized growth,[6],1.02
same,normalized growth,[7],0.969
same,normalized growth,[8],1.03
same,normalized growth,[9],1.06
same,normalized growth,[10],1
same,normalized growth,[11],1.02
same,normalized growth,[12],1.01
same,normalized growth,[13],1.03
same,normalized growth,[14],1.04
same,normalized growth,[15],1
same,normalized growth,[16],1.01
same,normalized growth,[17],0.998
same,normalized growth,[18],1.02
same,normalized growth,[19],1
same,normalized growth,[20],1.02
same,normalized growth,[21],1.04
same,normalized growth,[22],1.01
same,normalized growth,[23],1.03
same,normalized growth,[24],1.01
same,normalized growth,[25],1.01
same,normalized growth,[26],1.03
same,normalized growth,[27],1.03
same,normalized growth,[28],1.01
same,normalized growth,[29],1
O=C(CN1CCOCC1)Nc1cc(C(F)(F)F)cc(C(F)(F)F)c1,normalized growth,[1],0.999
same,normalized growth,[2],1.01
same,normalized growth,[3],1.01
same,normalized growth,[4],1
same,normalized growth,[5],0.995
same,normalized growth,[6],1
same,normalized growth,[7],1.01
same,normalized growth,[8],1.01
same,normalized growth,[9],1.02
same,normalized growth,[10],0.995
same,normalized growth,[12],0.974
same,normalized growth,[13],0.986
same,normalized growth,[14],1.06
same,normalized growth,[15],1
same,normalized growth,[16],0.988
same,normalized growth,[17],1.05
same,normalized growth,[18],0.996
same,normalized growth,[19],1.01
same,normalized growth,[20],0.986
same,normalized growth,[21],1.01
same,normalized growth,"S. cerevisiae deletion strains, locus YNL128W, strain TEP1, stronger effect = lower value",0.993
same,normalized growth,[22],0.99
same,normalized growth,[23],0.992
same,normalized growth,[24],1
same,normalized growth,[25],0.994
same,normalized growth,[26],0.972
same,normalized growth,[27],1.07
same,normalized growth,[28],1.02
same,normalized growth,[29],0.999
